Screening data as filed in PubChem BioAssay.
Hits are enriched below; roughly 3.1% of the tested compounds scored in any of these assays.
MEKK2 WT-MEK5 = raises or lowers MEK5 binding to wildtype human MEKK2 PB1 domain. Q9Y2U5. binding response (% of control), % at 10 µM. actives 1.1% (n = 290,000). bead flow cytometry, Alexa488-MEK5 binding to MEKK2 WT; actives lie on both sides; in the data active = binding response below about 67% or above about 130%
PREPL inhibitor = inhibitors of human prolyl oligopeptidase-like enzyme PREPL; AID 2751; inhibition, % at 5.96 µM; Q4J6C6; actives 0.68% (n = 320,000); recombinant PREPL, fluorescence polarization activity-based probe; in the data active = inhibition above about 43%;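 also: 0% = enzyme with DMSO and 100% = wells lacking enzyme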
Target sequence (Q4J6C6 whole entry, looked up): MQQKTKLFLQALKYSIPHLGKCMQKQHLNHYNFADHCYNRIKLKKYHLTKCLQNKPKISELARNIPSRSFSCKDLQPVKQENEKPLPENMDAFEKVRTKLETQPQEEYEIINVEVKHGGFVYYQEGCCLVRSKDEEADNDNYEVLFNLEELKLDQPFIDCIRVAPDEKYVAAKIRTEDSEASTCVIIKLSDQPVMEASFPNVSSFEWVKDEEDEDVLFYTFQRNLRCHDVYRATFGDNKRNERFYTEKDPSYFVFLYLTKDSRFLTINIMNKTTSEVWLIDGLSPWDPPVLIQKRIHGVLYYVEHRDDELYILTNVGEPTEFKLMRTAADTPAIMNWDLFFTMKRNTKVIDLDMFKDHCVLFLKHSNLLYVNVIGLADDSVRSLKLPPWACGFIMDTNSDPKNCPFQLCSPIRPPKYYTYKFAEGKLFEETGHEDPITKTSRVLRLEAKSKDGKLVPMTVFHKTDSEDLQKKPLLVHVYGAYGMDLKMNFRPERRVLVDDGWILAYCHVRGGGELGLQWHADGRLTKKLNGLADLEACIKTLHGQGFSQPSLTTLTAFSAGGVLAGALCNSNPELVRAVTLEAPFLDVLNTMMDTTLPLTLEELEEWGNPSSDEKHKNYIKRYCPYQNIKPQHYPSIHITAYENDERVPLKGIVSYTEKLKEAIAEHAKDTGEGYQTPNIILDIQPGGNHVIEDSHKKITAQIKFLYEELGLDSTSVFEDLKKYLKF
MEKK3 PB1 HTS = MEKK3-MEK5 PB1 interaction, increase or decrease; binding response (% of control), % at 10 µM; Q99759; actives 1.4% (n = 290,000); bead-based flow cytometry, Alexa488-MEK5 binding to MEKK3; actives lie on both sides; 0 = blocked by unlabeled MEK5, 100 = vehicle;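 active = binding response more than 3 SD above or below the average of its plate-row segment, actives on both sides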;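 also: Alexa488 bead fluorescence after subtracting the streptavidin-only scavenger bead signal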
MEKK2 mut-MEK5 = signal of MEK5 binding to mutant human MEKK2 PB1 domain. percent response, % at 10 µM. actives 0.35% (n = 290,000). bead flow cytometry, Alexa488-MEK5 binding to MEKK2 mutant; in the data active = percent response above about 24%, passing the limit was not always enough
ATG4B inh = ATG4B (human) cysteine protease inhibition. actives 0.51% (n = 340,000). AID 504462. inhibition, % at 8.33 µM. ATG4B cleavage of LC3-PLA2, NBD-HPC fluorescence, 1 h; in the data active = inhibition above about 40%
UBC13 polyUb = blocks human UBC13 polyubiquitin chain formation; inhibition, % at 20 µM; P61088; actives 0.47% (n = 330,000); AID 485273; TR-FRET; in the data active = inhibition above about 45%, passing the limit was not always enough
MEKK2wt confirm = raises or lowers MEK5 binding to wildtype human MEKK2, retest. shares compounds with MEKK3 PB1 HTS. AID 1892. bead flow cytometry, Alexa488-MEK5 binding to MEKK2 WT; actives lie on both sides. binding response (% of control), % at 10 µM. actives 2.4% (n = 5,900); in the data active = binding response below about 16% or above about 210%; inactive = in between
MEKK2mut-MEK5 = signal of MEK5 binding to mutant human MEKK2, retest. actives 2% (n = 5,900). percent response, % at 10 µM. AID 1893. bead flow cytometry, Alexa488-MEK5 binding to MEKK2 mutant. shares compounds with MEKK3 PB1 HTS; in the data active = percent response mostly above about 71%, no sharp cut-off; inactive = mostly below about 38%;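 also: higher means compound restores mutant binding toward wildtype level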
MEKK3 confirm = MEKK3-MEK5 PB1 inhibition, single concentration confirmation | shares compounds with MEKK3 PB1 HTS | bead flow cytometry, Alexa488-MEK5 binding to MEKK3; active compounds read low | binding response (% of control), % at 10 µM | actives 1.8% (n = 5,900);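 active = binding response below 72% of control, or above a set upper limit, though filed actives all read lower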;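 also: 100% = DMSO only wells and 0% = binding blocked by excess unlabeled MEK5; lower values mean stronger disruption of MEK5 binding to MEKK3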
Active calls of the source: *; [ ] = dose if it differs, or a comment.

For O=C1NC(=O)N(C2CCCCC2)C(=O)C1C1c2ccccc2C(=O)N1Cc1ccccc1 (stereo unspecified) the results were MEKK2 WT-MEK5 87, PREPL inhibitor 0, MEKK3 PB1 HTS 76*[inhibitor], MEKK2 mut-MEK5 -12, ATG4B inh 1, UBC13 polyUb -7, MEKK2wt confirm 108, MEKK2mut-MEK5 4 and MEKK3 confirm 106.
For COCCNC(=O)N1[C@H]2CC[C@@H]1C(C(=O)OC)=C(c1ccc(OC(F)(F)F)cc1)C2 the results were PREPL inhibitor 23, ATG4B inh 3 and UBC13 polyUb -8.
`Cc1ccc(N2C(=O)NC(=O)/C(=C/C=C/c3ccco3)C2=O)cc1` gave MEKK2 WT-MEK5 103, PREPL inhibitor 14, MEKK3 PB1 HTS 94, MEKK2 mut-MEK5 18, ATG4B inh 7 and UBC13 polyUb -29.
`COC(=O)C1=C(c2ccc(F)cc2OCc2ccccc2)C[C@@H]2CC[C@H]1N2C(=O)NCCCOC(C)C` gave PREPL inhibitor 5, ATG4B inh -10 and UBC13 polyUb 0.
Screening COc1ccccc1-n1c(O)c(C=NCCN2CCNCC2)c(=O)[nH]c1=O returned MEKK2 WT-MEK5 104, PREPL inhibitor 2, MEKK3 PB1 HTS 102, MEKK2 mut-MEK5 3, ATG4B inh -4 and UBC13 polyUb 8.
`CN1c2ccc([N+](=O)[O-])cc2CC2(C(=O)NC(=O)NC2=O)C1c1ccccc1` (stereo unspecified) gave MEKK2 WT-MEK5 104, PREPL inhibitor 4, MEKK3 PB1 HTS 134*, MEKK2 mut-MEK5 3, ATG4B inh 6, UBC13 polyUb -14, MEKK2wt confirm 96, MEKK2mut-MEK5 -1 and MEKK3 confirm 99.
For Brc1ccc(CN2CCNCC2)s1 the results were MEKK2 WT-MEK5 107, PREPL inhibitor 3, MEKK3 PB1 HTS 106, MEKK2 mut-MEK5 5, ATG4B inh -7 and UBC13 polyUb 7.
Screening COC(=O)c1ccccc1OP(=O)(c1cccc([N+](=O)[O-])c1)c1cccc([N+](=O)[O-])c1 returned MEKK2 WT-MEK5 99, PREPL inhibitor 2, MEKK3 PB1 HTS 98, MEKK2 mut-MEK5 -6, ATG4B inh -10 and UBC13 polyUb 4.
O=C1NC(=O)N(Cc2ccc(F)cc2)C(=O)/C1=C\C=C\c1ccco1 was read as MEKK2 WT-MEK5 104, PREPL inhibitor 19, MEKK3 PB1 HTS 106, MEKK2 mut-MEK5 7, ATG4B inh 9 and UBC13 polyUb -18.
`Cc1cccc(N2C(=O)NC(=O)/C(=C\c3ccc4c(c3)CCCN4Cc3ccccc3)C2=O)c1` gave MEKK2 WT-MEK5 146*, PREPL inhibitor 34, MEKK3 PB1 HTS 139*, MEKK2 mut-MEK5 159*, ATG4B inh 2, UBC13 polyUb -28, MEKK2wt confirm 86, MEKK2mut-MEK5 -24 and MEKK3 confirm 93.
Screening COc1ccccc1N1CCN(CCc2c[nH]c3cc4c(cc23)OCO4)CC1 returned ATG4B inh 4.
For COC1=C(C)C(=O)O[C@]12C(=O)C(C)=C1CCCCN3[C@H]([C@@H]4C[C@H](C)C(=O)O4)CC[C@]132 the results were PREPL inhibitor -2, ATG4B inh -6 and UBC13 polyUb 8.
`CN1C(=O)C(=Cc2sc(=O)n(-c3ccccc3)c2N2CCCCC2)C(=O)N(C)C1=O` gave MEKK2 WT-MEK5 99, MEKK3 PB1 HTS 97, MEKK2 mut-MEK5 1 and ATG4B inh -7.
For CC(C)COc1ccc(C2(C#N)CC[N+](C)(C)CC2)cc1 the results were MEKK2 WT-MEK5 85, PREPL inhibitor -2, MEKK3 PB1 HTS 80*[inhibitor], MEKK2 mut-MEK5 -17, ATG4B inh -2, UBC13 polyUb -2, MEKK2wt confirm 100, MEKK2mut-MEK5 2 and MEKK3 confirm 101.
`COc1ccc(CNCCc2cccc(F)c2)c2ccccc12` gave MEKK2 WT-MEK5 151*, MEKK3 PB1 HTS 113, MEKK2 mut-MEK5 16, UBC13 polyUb 6, MEKK2wt confirm 117, MEKK2mut-MEK5 10 and MEKK3 confirm 103.
COc1cccc(NP(=O)(Oc2ccccc2Cl)Oc2ccccc2Cl)c1 was read as MEKK2 WT-MEK5 109, PREPL inhibitor -5, MEKK3 PB1 HTS 137*, MEKK2 mut-MEK5 1, ATG4B inh 0, UBC13 polyUb -12, MEKK2wt confirm 101, MEKK2mut-MEK5 -7 and MEKK3 confirm 104.
Screening COc1ccc(CNCCc2c(C)[nH]c3ccc(OC(F)(F)F)cc23)c(OC)c1 returned MEKK2 WT-MEK5 139*, PREPL inhibitor 21, MEKK3 PB1 HTS 95, MEKK2 mut-MEK5 19, ATG4B inh -1, UBC13 polyUb 8, MEKK2wt confirm 144, MEKK2mut-MEK5 18 and MEKK3 confirm 104.
`CC1(C)C2SCC(=O)N2CCN1CC(=O)NN` (stereo unspecified) gave MEKK2 WT-MEK5 122, PREPL inhibitor 9, MEKK3 PB1 HTS 128*, MEKK2 mut-MEK5 25, ATG4B inh -3, UBC13 polyUb 7, MEKK2wt confirm 96, MEKK2mut-MEK5 -1 and MEKK3 confirm 97.
Screening O=C(Nc1cccc(Cl)c1)OC1CN2CCC1CC2 (stereo unspecified) returned MEKK2 WT-MEK5 147*, PREPL inhibitor -3, MEKK3 PB1 HTS 110, MEKK2 mut-MEK5 27, ATG4B inh -3, UBC13 polyUb 5, MEKK2wt confirm 125, MEKK2mut-MEK5 8 and MEKK3 confirm 98.
Screening Nc1ccc2ccc3cccc[n+]3c2c1 returned MEKK2 WT-MEK5 109, PREPL inhibitor 38, MEKK3 PB1 HTS 98, MEKK2 mut-MEK5 3, ATG4B inh -17 and UBC13 polyUb -150.
Screening CN1CCc2c([nH]c3ccccc23)C1 returned MEKK2 WT-MEK5 102, PREPL inhibitor 11, MEKK3 PB1 HTS 99, MEKK2 mut-MEK5 2, ATG4B inh -20 and UBC13 polyUb -31.
CCc1ccc(NP(=O)(Oc2ccccc2F)Oc2ccccc2F)cc1 was read as MEKK2 WT-MEK5 -3.0*[inhibitor], PREPL inhibitor -3, MEKK3 PB1 HTS 1.0*[inhibitor], MEKK2 mut-MEK5 -27, ATG4B inh 10, UBC13 polyUb -5, MEKK2wt confirm 100, MEKK2mut-MEK5 -7 and MEKK3 confirm 102.
